Data reported in the supplement of paper PMC12340641.
Where a name gives a salt, the structure may show the parent alone.

Columns and labels:
[1] = biological target: IKZF1 (dCK*-IKZF1 fusion in HEK293FT) (UniProt Q13422); assay: inhibition of IKZF1 HTRF signal (DMSO = 0%, pomalidomide 10 uM = 100%); higher = lower IKZF1 protein level; settings: compound concentration: 5 uM, overnight (~20 h)
Procedure, shortened: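 For percent inhibition of IKZF1 signal, each plate was normalised to vehicle and to a reference degrader. Cells were HEK293FT stably expressing an IKZF1 fusion, plated at 2000/well in 384-well format and treated overnight at 37 °C with 5 μM compound, one well each. Lysates were probed overnight with a commercial HTRF total-IKZF1 antibody kit, with the 665/620 nm ratio background-subtracted and vehicle and degrader fixed at 0% and 100%.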

HEK293FT dCK*-only = assay: relative growth in counter assay (no AraC = 100%, AraC + DMSO = 0%); higher = more growth rescue independent of IKZF1; settings: compound concentration: 5 uM; AraC concentration: 0.3 uM; overnight pretreatment + 4 days AraC
Procedure, shortened: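 HEK293FT cells carrying only an engineered kinase construct were plated at 300 per well (384-well) and given 5 μM compound 2 h later. Following overnight at 37 °C, a nucleoside suicide substrate (0.3 μM) plus medium was added for 4 days. Hoechst 33342-stained nuclei were imaged and counted on day 5, with 100% assigned to wells without suicide substrate and 0% to substrate plus vehicle on each plate.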

HEK293FT dCK*-IKZF1 = assay: relative growth recovery (pomalidomide 10 uM = 100%, DMSO = 0%); higher = more growth rescue (IKZF1 fusion degradation); settings: compound concentration: 5 uM; AraC concentration: 0.3 uM; overnight pretreatment + 4 days AraC
Procedure, shortened: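 Means of duplicates from different days are given for growth recovery, normalised per plate against a reference degrader and vehicle. The reference degrader set the 100% level and vehicle the 0% level. HEK293FT cells stably expressing a deoxycytidine kinase–IKZF1 fusion (300/well, 384-well) received 5 μM compound 2 h after seeding and, after overnight at 37 °C, 0.3 μM of a nucleoside suicide substrate plus medium for 4 days. Nuclei stained with Hoechst 33342 were then counted by whole-well imaging on day 5.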

Sequence of IKZF1 (dCK*-IKZF1 fusion in HEK293FT) (Q13422 whole entry, looked up, the tested form may be a part): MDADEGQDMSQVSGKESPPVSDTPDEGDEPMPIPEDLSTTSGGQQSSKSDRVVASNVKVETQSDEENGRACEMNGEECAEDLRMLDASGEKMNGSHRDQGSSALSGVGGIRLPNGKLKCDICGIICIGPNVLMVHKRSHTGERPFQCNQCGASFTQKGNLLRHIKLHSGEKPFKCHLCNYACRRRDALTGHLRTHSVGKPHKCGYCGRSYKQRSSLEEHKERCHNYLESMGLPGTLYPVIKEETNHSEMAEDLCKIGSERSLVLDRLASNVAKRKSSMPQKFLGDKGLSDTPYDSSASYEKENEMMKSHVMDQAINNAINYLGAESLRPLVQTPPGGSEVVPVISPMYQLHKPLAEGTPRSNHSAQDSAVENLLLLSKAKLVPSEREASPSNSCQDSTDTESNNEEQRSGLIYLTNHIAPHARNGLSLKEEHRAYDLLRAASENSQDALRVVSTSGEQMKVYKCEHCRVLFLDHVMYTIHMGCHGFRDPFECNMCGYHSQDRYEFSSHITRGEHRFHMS

SMILES	inhibition of IKZF1 HTRF signal [1]	relative growth in counter assay (HEK293FT dCK*-only)	relative growth recovery (HEK293FT dCK*-IKZF1)
CN(C)c1ccc(/C=C2\C(=O)Nc3ccccc32)cc1	-36.5%	-9.78%	2.52%
CCCCCCc1ccc(O)cc1O	-30.8%	4.87%	2.99%
CC(CCc1ccc(O)cc1)NCCc1ccc(O)c(O)c1 (stereo not drawn) [Dobutamine HCl]	18.6%	-5.22%	-1.12%
CC(CN(C)C)CN1c2ccccc2Sc2ccccc21 (stereo not drawn) [trimeprazine]	15.3%	7.5%	-1.37%
COc1cc(N2CCN(C)CC2)ccc1Nc1nccc(-c2cn(C)c3cnccc23)n1	-30.7%	-9.1%	-0.12%
OCCN=CCNc1ccc(NCCNCCO)c2c(O)c3c(O)ccc(O)c3c(O)c12 [Mitoxantrone HCl]	-45.5%	-34.8%	-13.6%
COc1ccc2cc1Oc1ccc(cc1)C[C@H]1c3cc(c(OC)cc3CCN1C)Oc1c(OC)c(OC)cc3c1[C@H](C2)N(C)CC3 [Tetrandrine (Fanchinine)]	8.84%	-14.3%	-3.42%
Oc1cccc2cc3cccc(O)c3c(O)c12 [dithranol]	-46.9%	3.52%	-0.86%
CC[C@]1(O)C[C@H]2CN(CCc3c([nH]c4ccccc34)[C@@](C(=O)OC)(c3cc4c(cc3OC)N(C)[C@H]3[C@@](O)(C(N)=O)[C@H](O)[C@]5(CC)C=CCN6CC[C@]43[C@@H]65)C2)C1 [Vindesine Sulfate]	-14%	-34.3%	-11.6%
CSc1ccc2c(c1)N(CCC1CCCCN1C)c1ccccc1S2 (stereo not drawn)	-29%	7.95%	-4.45%
CCCCC(F)(F)C(=O)CC[C@H]1[C@H](O)CC(=O)[C@@H]1CCCCCCC(=O)O [Lubiprostone]	-43.7%	-3.38%	-1.27%
